# Laboratory results taken from PubChem BioAssay (NCI).
# Compounds without any hit were thinned out: in the full panel of roughly 83,000, 20% have a hit.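 Values shown are percent growth following 48 h exposure of cells in 96-well plates to a single concentration of compound; below 10 was considered active.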 Calls of active or inactive are those of the source.
# Tested on: MCF7 breast
# Assay: NCI-60 one-dose screen, 48 h (100 = growth as untreated, 0 = no growth, -100 = all killed)
# Details: 10 µM
row,SMILES,growth
1,O=c1oc2ccc(Cl)cc2c(=O)n1-c1ccc(Cl)cc1F,0.727% (active)
2,O=C(CCc1nnc2sc(Cc3ccccc3Cl)nn12)c1nc2ncccc2[nH]1,80% (inactive)
3,O=c1oc2ccc(I)cc2c(=O)n1-c1ccc(I)cc1F,2.88% (active)
4,O=C(NCc1ccccc1)C1CN(c2ccc(Cl)cc2)N(c2ccc(Cl)cc2)C1=O (stereo unspecified),49.8% (inactive)
5,O=c1oc2ccc(-c3ccc(F)cc3F)cc2c(=O)n1-c1cccc(C(F)(F)F)c1,3.59% (active)
6,Nc1nc(-c2cnccn2)nn1-c1nc2ccccc2s1,83.8% (inactive)
7,O=C(c1ccccc1)N(C(=S)NCCc1ccc(Cl)cc1)c1ccc(Cl)cc1,20.8% (inactive)
8,O=C(COc1cc(O)c2c(=O)cc(-c3ccccc3)oc2c1)Nc1ccccc1,85.3% (inactive)
9,O=C(Nc1ccc(I)cc1F)c1cc(Cl)ccc1O,1.52% (active)
10,O=c1oc2ccc(F)cc2c(=O)n1-c1ccc(I)cc1F,1.73% (active)
11,O=C(Nc1ccc(I)cc1F)c1cc(Br)ccc1O,2.45% (active)
12,CSc1nc2c(c(=O)[nH]1)N=C1c3ccccc3C(=O)C1C(c1ccc(F)cc1)N2 (stereo unspecified),40.4% (inactive)
13,O=C(Nc1ccc(F)cc1F)c1cc(I)ccc1O,5.52% (active)
14,O=C(Nc1ccc(Br)cc1F)c1cc(Cl)ccc1O,0.423% (active)
15,Cn1nc(C(C)(C)C)cc1NC(=O)Cc1ccc(/C=C2\C(=O)Nc3ccccc32)cc1,19.2% (inactive)
16,CN(CCc1ccccc1)C(=S)N(C(=O)c1ccc([N+](=O)[O-])cc1)c1ccc(Cl)cc1,33% (inactive)
